From PubChem BioAssay come the findings set out here.

The nature of test [1]: antimalarial activity against Dd2 strain (AID 2302;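 active = growth inhibition above 50% at the single 2 µM test dose, taken to imply half-maximal potency below 2 µM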;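 note: 0% = DMSO untreated growth and 100% = chloroquine plus artemisinin killed control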). The following applies: P. falciparum Dd2 in RBCs, LDH growth readout, 72 h; at 2 µM; hits give high values.
A short description of test [2]: HepG2 cytotoxicity, primary screen, cytotoxicity control for P. falciparum antimalarial project, cell-based, ATP luminescence (AID 2303;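 active = inhibition above 50%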;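 note: 0% = DMSO wells and 100% = digitonin-killed cells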). The note with it: HepG2 viability, 24-48 h, at 10 µM, hits give high values.
For test [3], the target named is L-lactate dehydrogenase (Plasmodium falciparum (isolate CDC / Honduras)) (UniProt Q27743). The test can be described thus: PfLDH activity inhibition – cell lysate, 3D7 strain, counter-screen for P. falciparum growth inhibition project (AID 2304).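 Note: 0% = vehicle and 100% = reference inhibitor.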 The following applies: P. falciparum 3D7 crude extract, LDH APAD/NBT absorbance; at 2 µM; hits give high values.
Chain of L-lactate dehydrogenase (Plasmodium falciparum (isolate CDC / Honduras)) (Q27743 whole entry, looked up): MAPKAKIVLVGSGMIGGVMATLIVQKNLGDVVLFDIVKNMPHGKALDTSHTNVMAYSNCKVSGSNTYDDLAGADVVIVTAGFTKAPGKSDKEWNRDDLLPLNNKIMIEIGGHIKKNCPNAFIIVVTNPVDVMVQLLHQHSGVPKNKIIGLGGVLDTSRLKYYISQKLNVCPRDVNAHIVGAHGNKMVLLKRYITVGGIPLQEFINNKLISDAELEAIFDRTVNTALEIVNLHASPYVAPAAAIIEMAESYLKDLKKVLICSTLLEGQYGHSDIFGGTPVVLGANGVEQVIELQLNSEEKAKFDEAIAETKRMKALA
Test [4] in a line: inhibition of 3D7 malaria parasite growth – strain 3D7 (AID 2306).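 Note: 0% = DMSO wells and 100% = chloroquine plus artemisinin control wells.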 The following applies: P. falciparum 3D7 erythrocytic growth, LDH absorbance, 72 h; at 2 µM; hits give high values.
For test [5], the target named is Calcium-dependent protein kinase 1 (Plasmodium falciparum (isolate 3D7)) (UniProt P62344). Briefly: PfCDPK1 kinase inhibitors, biochemical, TCAMS library (AID 1159585; cut-off not given, nearly all actives have IC50 up to about 0.98 µM;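 note: inhibitors leave more ATP so luminescence rises with inhibition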). The following applies: recombinant PfCDPK1, Kinase-Glo ATP depletion luminescence. (In general: In Kinase-Glo more light means more ATP remaining.)
Chain of Calcium-dependent protein kinase 1 (Plasmodium falciparum (isolate 3D7)) (P62344 whole entry, looked up): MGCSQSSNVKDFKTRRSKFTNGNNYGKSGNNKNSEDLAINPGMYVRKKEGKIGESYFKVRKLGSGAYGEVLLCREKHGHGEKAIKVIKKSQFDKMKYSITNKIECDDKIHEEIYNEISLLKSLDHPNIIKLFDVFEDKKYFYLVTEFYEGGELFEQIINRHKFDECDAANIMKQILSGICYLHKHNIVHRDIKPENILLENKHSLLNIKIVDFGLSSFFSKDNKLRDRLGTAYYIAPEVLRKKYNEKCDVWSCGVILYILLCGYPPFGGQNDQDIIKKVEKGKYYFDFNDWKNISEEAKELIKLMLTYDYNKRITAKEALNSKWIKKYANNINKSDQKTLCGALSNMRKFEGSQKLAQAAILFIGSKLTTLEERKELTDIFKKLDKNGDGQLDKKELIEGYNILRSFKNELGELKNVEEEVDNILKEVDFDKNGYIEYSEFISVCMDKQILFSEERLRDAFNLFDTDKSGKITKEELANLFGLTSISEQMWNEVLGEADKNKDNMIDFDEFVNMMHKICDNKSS
The target of test [6] is Plasmodium falciparum protein kinase 6 (PK6, PF3D7_1337100) (UniProt Q8IDW1). The test can be described thus: PfPK6 kinase inhibitors, biochemical, TCAMS library (AID 1159586). The note with it: recombinant PfPK6, Kinase-Glo ATP depletion luminescence.
Chain of Plasmodium falciparum protein kinase 6 (PK6, PF3D7_1337100) (Q8IDW1 1-305): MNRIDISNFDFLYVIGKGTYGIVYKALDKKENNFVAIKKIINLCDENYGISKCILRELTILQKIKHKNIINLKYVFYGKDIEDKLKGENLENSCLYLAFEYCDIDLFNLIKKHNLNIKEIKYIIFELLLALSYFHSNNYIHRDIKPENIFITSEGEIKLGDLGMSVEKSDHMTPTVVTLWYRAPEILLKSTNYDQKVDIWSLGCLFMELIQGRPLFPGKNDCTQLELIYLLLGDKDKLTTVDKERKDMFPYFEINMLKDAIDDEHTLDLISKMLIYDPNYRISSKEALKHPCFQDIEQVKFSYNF
Test [7] has as its target Protein kinase 7 (PK7), Plasmodium falciparum 3D7 (PF3D7_0213400) (UniProt Q7YTF7). Briefly: inhibition of Plasmodium PK7 catalytic activity – biochemical, TCAMS antimalarial set, Kinase-Glo luminescence (AID 1159587). The note with it: recombinant PfPK7, Kinase-Glo ATP depletion luminescence.
For test [8], the target named is Calcium-dependent protein kinase 4 (Plasmodium falciparum (isolate 3D7)) (UniProt Q8IBS5). The test can be described thus: PfCDPK4 kinase inhibitors, biochemical, TCAMS library (AID 1159588; cut-off not given, nearly all actives have IC50 up to about 0.91 µM). The following applies: recombinant PfCDPK4, Kinase-Glo ATP depletion luminescence.
Chain of Calcium-dependent protein kinase 4 (Plasmodium falciparum (isolate 3D7)) (Q8IBS5 whole entry, looked up): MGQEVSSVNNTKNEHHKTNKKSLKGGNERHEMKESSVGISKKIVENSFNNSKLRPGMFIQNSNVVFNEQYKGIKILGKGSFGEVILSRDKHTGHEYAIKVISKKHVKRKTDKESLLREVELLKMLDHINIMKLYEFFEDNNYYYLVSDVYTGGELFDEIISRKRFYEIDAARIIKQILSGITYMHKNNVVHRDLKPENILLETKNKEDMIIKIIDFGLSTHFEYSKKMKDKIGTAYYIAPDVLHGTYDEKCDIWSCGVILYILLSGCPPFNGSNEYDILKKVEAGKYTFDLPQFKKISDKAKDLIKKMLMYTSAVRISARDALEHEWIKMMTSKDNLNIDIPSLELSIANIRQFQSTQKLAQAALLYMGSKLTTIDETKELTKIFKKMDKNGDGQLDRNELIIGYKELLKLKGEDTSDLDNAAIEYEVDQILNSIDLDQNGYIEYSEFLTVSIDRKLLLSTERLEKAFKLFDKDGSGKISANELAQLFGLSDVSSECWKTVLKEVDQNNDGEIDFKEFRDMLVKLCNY

Unmarked numbers belong to inactive results. For some of these results: Potency and affinity values are given separately. Activity calls are given as the source filed them. Unless noted, the rule behind the calls is not given here.

Chain of Protein kinase 7 (PK7), Plasmodium falciparum 3D7 (PF3D7_0213400) (Q7YTF7 1-343): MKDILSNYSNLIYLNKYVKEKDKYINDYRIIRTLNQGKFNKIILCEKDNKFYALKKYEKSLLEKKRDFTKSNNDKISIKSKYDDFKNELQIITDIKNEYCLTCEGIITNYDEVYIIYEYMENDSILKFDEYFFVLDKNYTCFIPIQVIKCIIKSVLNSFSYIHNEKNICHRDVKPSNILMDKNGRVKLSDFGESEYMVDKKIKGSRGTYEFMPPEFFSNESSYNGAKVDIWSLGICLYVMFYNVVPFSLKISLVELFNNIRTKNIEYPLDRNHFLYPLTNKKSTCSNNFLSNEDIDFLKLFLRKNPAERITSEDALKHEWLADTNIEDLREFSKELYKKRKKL

Usually inhibition stands for the drop in the measured response relative to a control, in per cent. Regarding `CCNc1cc(C(=O)N[C@@H](Cc2ccccc2)[C@H](O)CNCC(C)C)cc(N2CCCC2=O)c1`, the growth inhibition was 97% (active) in test [1] and 98% (active) in test [4]. The inhibition in test [2] was 16%; in test [3] it was 3%. Besides, the result in test [5], in test [6], in test [7] and in test [8] was inactive.

On to `CCCN(CCC)C(=O)c1cc(C(=O)N[C@@H](Cc2ccccc2)[C@H](O)CNC2CC2)cc(N2CCCCS2(=O)=O)c1`, for which the values for the growth inhibition in test [1] and in test [4] were 98% (active) and 100% (active), respectively. In addition, the inhibition in test [2] was -3%; in test [3], 0%. Also, the result in test [5], in test [6], in test [7] and in test [8] was inactive.

Regarding `Cc1cc(N(C)C)nc(Nc2ccc(NC(=O)C(C)Oc3ccccc3)cc2)n1` (stereo not given), the growth inhibition in test [1] is 30%; in test [4], 98% (active). Also, the inhibition in test [2] is 2%; in test [3] it was -1%. Also, the outcome in test [5], in test [6], in test [7] and in test [8] was inactive.

On to `COc1ccc2nc(Nc3nc(-c4ccccn4)cs3)sc2c1`, for which the figures for the growth inhibition in test [1] and in test [4] were 94% (active) and 93% (active), respectively. Besides, the results for the inhibition in test [2] and in test [3] were 40% and 4%, respectively. The outcome in test [5], in test [6], in test [7] and in test [8] was inactive.

For `CCOc1cc2c(cc1OCC)C(c1cc(OC)c(O)cc1Cl)NCC2` (stereo not given), the figures for the growth inhibition in test [1] and in test [4] were 97% (active) and 100% (active), respectively. Further, the figures for the inhibition in test [2] and in test [3] were 15% and -7%, respectively. Besides, the outcome in test [5], in test [6], in test [7] and in test [8] was inactive.

In the case of `N#Cc1ccc(-c2cnc3ccc(NCc4ccc(S(N)(=O)=O)cc4)nn23)cc1`, the growth inhibition in test [1] is 100% (active); in test [4], 98% (active). Further, the inhibition in test [2] is 7%; in test [3], 5%. Further, the result in test [5], in test [6], in test [7] and in test [8] was inactive.

Consider `Cc1cccc2[nH]c(-c3cccc(-c4cccc(CNCCN5CCNCC5)c4)c3)nc12`, for which the figures for the growth inhibition in test [1] and in test [4] were 0% and 90% (active), respectively. Moreover, the inhibition in test [2] was 11%; in test [3], 1%. Besides, the result in test [5], in test [6], in test [7] and in test [8] was inactive.

As for `O=C(Nc1ccc(Cl)cc1)Nc1ccc(OCC(O)CN2CCCCC2)cc1` (stereo not given), the growth inhibition in test [1] was 13%; in test [4], 83% (active). The inhibition in test [2] is 18%; in test [3] it was -1%. The outcome in test [5], in test [6], in test [7] and in test [8] was inactive.

For the molecule `Cc1[nH]c2ccc(-c3ccc(N(C)C)cc3)cc2c(=O)c1Cl`, the growth inhibition in test [1] is 96% (active); in test [4], 97% (active). For the same molecule, the inhibition in test [2] was -1%; in test [3], 5%. In addition, the outcome in test [5], in test [6], in test [7] and in test [8] was inactive.

With `COc1cc([N+](=O)[O-])ccc1NC(=O)c1cc(Cl)ccc1O`, the growth inhibition in test [1] was 100% (active); in test [4] it was 87% (active). Also, the inhibition in test [2] is 92% (active); in test [3], 6%. In addition, the result in test [5], in test [6], in test [7] and in test [8] was inactive.

`COc1ccc(OC)c(-c2cccc(-c3cccc(NC(=O)c4ccc([N+](=O)[O-])o4)c3)n2)c1`: the growth inhibition in test [1] was 97% (active); in test [4], 98% (active). Also, the inhibition was 75% (active) in test [2] and -7% in test [3]. The result in test [5], in test [6], in test [7] and in test [8] was inactive.

`O=C(Nc1ccc2c(c1)CCC2)c1nc(N2CCN(c3ccncc3)CC2)ccc1Cl`: the growth inhibition in test [1] was 97% (active); in test [4] it was 101% (active). For the same molecule, the inhibition is 55% (active) in test [2] and -1% in test [3]. For the same molecule, the result in test [5], in test [6], in test [7] and in test [8] was inactive.

As to `COc1ccc2nccc([C@@H](O)CNCCCN(C)CCOc3cc(F)cc(F)c3)c2c1`, the growth inhibition in test [1] is 58% (active); in test [4], 99% (active). Moreover, the results for the inhibition in test [2] and in test [3] were 11% and -1%, respectively. Moreover, the result in test [5], in test [6], in test [7] and in test [8] was inactive.

Regarding `Cc1ccc(O)c(-c2cc(C(=O)Nc3ccc(S(=O)(=O)N4CCCCCC4)cc3)[nH]n2)c1`, the growth inhibition in test [1] is 80% (active); in test [4] it was 100% (active). Besides, the inhibition in test [2] was 25%; in test [3], 4%. The result in test [5], in test [6], in test [7] and in test [8] was inactive.

`Cc1c(S(=O)(=O)Nc2cccc(CCN3CCCCC3CCN3CCCC3)c2)sc2ccc(Cl)cc12` (stereo not given): the growth inhibition is 10% in test [1] and 93% (active) in test [4]. The inhibition in test [2] is 22%; in test [3] it was 0%. Besides, the outcome in test [5], in test [6], in test [7] and in test [8] was inactive.

For `N#Cc1ccc(C=Cc2nccc3c2[nH]c2ccccc23)cc1`, the growth inhibition was 28% in test [1] and 97% (active) in test [4]. For the same molecule, the inhibition in test [2] is 33%; in test [3] it was 0%. Also, the outcome in test [5], in test [6], in test [7] and in test [8] was inactive.

`COc1ccc2nccc([C@@H](O)CN3CCC(NC(=O)Cc4cccc5c(Br)cccc45)CC3)c2c1`: the growth inhibition was 34% in test [1] and 99% (active) in test [4]. Also, the inhibition in test [2] is 15%; in test [3] it was -3%. The result in test [5], in test [6], in test [7] and in test [8] was inactive.

For the molecule `CC(C)c1cccc(OCC2CCN(c3ncc(C(=O)Nc4ccccc4)cc3Cl)CC2)c1`, the figures for the growth inhibition in test [1] and in test [4] were 88% (active) and 89% (active), respectively. For the same molecule, the inhibition in test [2] is 9%; in test [3], -2%. Further, the outcome in test [5], in test [6], in test [7] and in test [8] was inactive.

For `Cc1ccc(Oc2ccc(NC(=O)CNc3ccccc3N3CCCC3=O)cc2)cc1`, the growth inhibition in test [1] was 97% (active); in test [4], 98% (active). Moreover, the inhibition is 14% in test [2] and -5% in test [3]. Further, the outcome in test [5], in test [6], in test [7] and in test [8] was inactive.

Turning to `CCCCc1ccc(-c2ccc(-c3c(C)[nH]c(C)c(Br)c3=O)cn2)cc1`, the growth inhibition in test [1] was 96% (active); in test [4], 98% (active). Further, the inhibition in test [2] was -7%; in test [3], 1%. In addition, the result in test [5], in test [6], in test [7] and in test [8] was inactive.
